The source of these data is PubChem BioAssay (NCI).

Structures are written as SMILES. The panel holds about 83,000 compounds, 20% with a hit somewhere; the sample as a whole holds those more often.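 Percent growth is the endpoint: 0 to 100 indicates growth inhibition (40 means 60% inhibition), 0 means no net growth, and negative values indicate cell death.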 Values without a mark were called inactive. Active and inactive are the calls of the source. Rule for the calls: active = growth percent below 10; inactive = the rest.

This test has as its system HL-60(TB) leukemia. Briefly: NCI-60 one-dose screen, 48 h (100 = growth as untreated, 0 = no growth, -100 = all killed). The conditions noted are these: 10 µM unless noted.
For the compound `Cc1cc(C#Cc2ccccc2)ccc1-n1c(/C=C/c2cc(O)ccc2O)nc2ccccc2c1=O`, the growth was -11.9% (active). Next, `COc1ccc(C(=O)/C=C/c2cc3ccccc3n3nnnc23)cc1`: 92.1%. Next, `O=c1[nH]nc(-c2ccc(Br)cc2)cc1Cc1ccc(O)cc1`: 85.4%. For `NC(N)=N/N=C\c1cccc(OCc2ccccc2)c1` the value was 55.5%; for `COc1ccccc1/C=C/C1=C(C)CCC(c2ccccc2OC)C1C` (stereo not given), -41.1% (active); for `COc1ccc(OC)c(/C=C/c2nc(=S)n(-c3ccc(Cl)cc3)[nH]2)c1`, 4.33% (active). Consider `C/C(=N\Nc1ccc([N+](=O)[O-])cc1[N+](=O)[O-])c1ccc(Br)cc1`, for which the growth was 101%. Take `Cn1cc(-c2nc3c(F)cc4[nH]ncc4c3c3c2CCCC3)c(C(F)(F)F)n1`: the growth was -11.2% (active). Next, `NC(=O)SCC(=O)NNc1ccccc1`: 101%; `CO[C@@H](C)Cn1c(=O)n(C)c2cnc3ccc(-c4cncc(C(C)(C)O)c4)cc3c21`: 8.97% (active). Next, `OCCN1CCN(CC/C=C2/c3ccccc3Sc3ccc(C(F)(F)F)cc32)CC1`: 73.1%; `O=C(/C=C/c1cc([N+](=O)[O-])ccc1Cl)c1ccccc1`: 61.7%; `C1CCC(C(CC2CCCCN2)C2CCCCC2)CC1` (stereo not given): 11.1%. Regarding `O=C(Nc1ccc2c(c1)C(=O)c1ccccc1-2)c1ccccc1`, the growth was 101%. Next, `CC(=O)N1N=C(c2ccc(Cl)cc2)CC1c1c(C)nn(-c2ccccc2)c1N(C)Cc1ccccc1` (stereo not given): 82.4%.
